Compounds with a hit are over-represented: about 22% of the library has one in this group of screens.
CYP2C9 activ: human CYP2C9 activators, primary screen, biochemical, luminescence. Cytochrome P450 2C9 (Homo sapiens), P11712. recombinant CYP2C9, luciferin-H conversion; stronger effect = higher value; factor 1 = untreated enzyme, 0 = blocked. activation factor at 5 µM. hit rate 1.4% among 96,000. AID 1024, 2008;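 active = activation factor of 2 or more for CYP2C9 at a 5 µM dose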;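 note: 0 = sulfaphenazole-blocked wells and 1 = vehicle-only wells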
CYP2C19 act: human CYP2C19 activators, primary screen, biochemical, luminescence. Cytochrome P450 2C19 (Homo sapiens), P33261. recombinant CYP2C19, luciferin-H EGE luminescence; stronger effect = higher value; 0 = fully inhibited enzyme, 1 = untreated enzyme. activation factor at 5 µM. 96,000 tested, under 10 active. AID 1025, 2008;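 active = activation factor of at least 2 at 5 µM in the primary screen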;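 note: 0 = wells with 2.5 mM tranylcypromine and 1 = vehicle-only wells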
Target sequence (P33261 whole entry, looked up): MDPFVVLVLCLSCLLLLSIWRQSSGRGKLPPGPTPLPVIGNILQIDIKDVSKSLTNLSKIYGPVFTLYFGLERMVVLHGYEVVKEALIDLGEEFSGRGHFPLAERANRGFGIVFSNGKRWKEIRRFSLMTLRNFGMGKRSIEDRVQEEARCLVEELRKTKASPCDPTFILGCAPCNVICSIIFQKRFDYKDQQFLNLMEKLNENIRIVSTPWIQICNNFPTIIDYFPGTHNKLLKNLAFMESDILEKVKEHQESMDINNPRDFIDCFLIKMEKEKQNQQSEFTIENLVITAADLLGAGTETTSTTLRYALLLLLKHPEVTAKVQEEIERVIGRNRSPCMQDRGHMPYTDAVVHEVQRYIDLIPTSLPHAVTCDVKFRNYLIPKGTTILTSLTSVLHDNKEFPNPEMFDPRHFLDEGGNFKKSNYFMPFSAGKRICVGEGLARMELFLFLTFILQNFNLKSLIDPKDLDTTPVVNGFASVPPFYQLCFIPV
Measles CPE: compounds protecting cells from measles virus cytopathic effect, primary screen, measles RdRp inhibitor project, single point, MLSMR library, absorbance; Measles virus-infected cells, CPE protection; protection (pct of control), % at 4 µM; hit rate 1.5% among 140,000; AID 841, 2007; in the data active = protection mostly above about 24%, no sharp cut-off; inactive = mostly below about 26%
CYP2C19 inh: blockers of cytochrome P450 2C19 activity – biochemical, luminescence, ADME assay, primary screen. hit rate 21% among 96,000. CYP2C19 Supersomes, luciferin-H EGE luminescence, 30 min. P33261. AID 778, 2007. inhibition, % at 5 µM;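 active = CYP2C19 inhibition above a set limit at 5 µM in the primary screen, cut at about 50% in these data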;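 note: plate controls were negative control wells for no effect and 2.5 mM tranylcypromine positive control for full effect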
CYP2C9 inhib: blockers of cytochrome P450 2C9 activity – biochemical, luminescence, ADME assay, primary screen | CYP2C9 Supersomes, luciferin-H conversion | inhibition, % at 5 µM | hit rate 20% among 96,000 | AID 777, 2007;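 active = blocking of liver enzyme CYP2C9 beyond about 50% at 5 µM, limit read from the data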
An asterisk follows results filed as active; nt = no result given.

SMILES	CYP2C9 activ	CYP2C19 act	Measles CPE	CYP2C19 inh	CYP2C9 inhib
CC1CN(Cc2nc3c(c(=O)n(C)c(=O)n3C)n2Cc2ccccc2)CC(C)O1 (stereo not drawn)	0.9	0.9	6	10	8
Cc1sc(NC(=O)CSc2nc(N)n(CC(=O)c3ccccc3)n2)c(C#N)c1C	0	0.1	5	93*	98*
CC(=O)Cc1nsc(NC(=O)c2ccco2)n1	1	0.9	17	9	-3
COc1ccc(NC(=S)NCc2ccc3c(c2)cc(C)n3C)cc1	nt	nt	9	nt	nt
CCCCNC(=O)CC1N=C2c3ccccc3N=C(SCC(=O)Nc3ccccc3C)N2C1=O (stereo not drawn)	0.7	0.8	11	20	34
CCOC(=O)c1c(-c2ccccc2)oc2ccc(O)c(CN3CCOCC3)c12	0.5	0.4	8	56*	48
CCOc1ccc(Br)cc1S(=O)(=O)Nc1ccc(N2CCOCC2)cc1	0.5	0.4	77*	64*	54*
CCOC(=O)C1=C(C)NC(=O)NC1c1ccc(N(C)C)cc1 (stereo not drawn)	1.1	1	15	-4	-11
Cc1ccc(C2C(/C=C3/SC(=S)NC3=O)=C(c3cccs3)Oc3ccccc32)cc1 (stereo not drawn)	0.3	1	5	1	68*
Cc1ccc(CN2CCN(CC(=O)NC(C)CCc3ccccc3)C2=O)cc1 (stereo not drawn)	0.3	0.4	7	58*	67*
Cc1ccc(O)c(NC(=O)c2cc3nc4c(c(C(F)(F)F)n3n2)CCc2ccccc2-4)c1	1	1.1	6	-7	3
CCN(CCCNc1ncnc2nc[nH]c12)c1cccc(C)c1	0.2	0.2	6	83*	78*
CC(Sc1nnc(C(F)(F)F)n1C)C(=O)NC(N)=O (stereo not drawn)	1	1	60*	-4	4
COC(=O)c1cc(Br)c(=O)n(CCN2CCCCC2)c1	1	1	nt	-1	2
O=C(c1ccc2c(c1)OCCO2)C1CCN(C(=O)c2ccc(F)c(F)c2)CC1	0.5	0.2	nt	75*	47
COc1ccc(N(CC(=O)O)S(=O)(=O)c2ccc(OC)c(OC)c2)cc1	0.7	0.8	11	22	29
O=C(NCCN1C(=O)C2C3C=CC(C3)C2C1=O)Nc1ccccc1 (stereo not drawn)	0.8	0.3	7	70*	19
Cn1nc(C(=O)OCC(=O)N2CCc3ccccc32)c2ccccc2c1=O	0.9	0.9	7	6	7
CCN1CC2([N+](=O)[O-])C=CC(=O)C([N+](=O)[O-])(C1)C2CC(=O)c1ccccc1 (stereo not drawn)	0.7	0.9	27*	5	28
N#Cc1ccsc1NC(=O)CN1CCN(c2ccccc2O)CC1	nt	nt	11	nt	nt
FC(F)(F)c1cccc(N2CCN(Cc3cccnc3)CC2)c1	0.2	0	7	96*	81*
CNC(=O)C1CCN(C(=O)c2ccc(-c3ccccc3)cc2)CC1	1.2	0.9	7	15	-16
CCOc1ccc(N=c2cc(-c3ccc(OC)cc3)oc3ccccc23)cc1	nt	nt	9	nt	nt
Cc1ccc(-n2nnnc2SCC(=O)NNC(=O)c2ccco2)cc1C	2*	1	20	-2	-95
COc1ccc(CC(=O)N2CCCc3ccccc32)cc1OC	1.1	0.6	17	38	-14
SMILES	CYP2C9 activ	CYP2C19 act	Measles CPE	CYP2C19 inh	CYP2C9 inhib
O=C(C1CCCO1)N1CCN(C(=S)Nc2ccc(F)cc2)CC1 (stereo not drawn)	nt	nt	3	nt	nt
COc1ccc(S(=O)(=O)NC(C)C(=O)Nc2cccc(C(C)=O)c2)cc1 (stereo not drawn)	0.4	0.6	16	42	64*
CCOC(=O)c1c(-c2ccccc2)csc1NC(=O)CSc1nc(C)cc(C)n1	nt	nt	4	nt	nt
O=C(NCc1cccs1)c1ccc(CS(=O)(=O)c2ccc(Cl)cc2)o1	0.3	0.5	2	52*	72*
Cc1cccc(-c2noc(CCc3ccccc3)n2)c1	1.2	1.1	4	-14	-17
CCCCCCOC(=O)C1=C(C)NC(=O)NC1c1ccc(O)cc1 (stereo not drawn)	0.2	0.3	1	70*	81*
N#Cc1c(C(F)(F)F)cc(-c2cccc(Cl)c2)[nH]c1=O	0.4	1.1	9	-8	61*
